High-throughput results: PubChem BioAssay, National Center for Advancing Translational Sciences (NCATS)
Nrf2 activator – qHTS of Nrf2 Activators; 410,000 compounds, 0.31% hits; Potency, µM (series often up to 46.1 µM), without a hit: top-dose activation, most hits filed as activators; AREc32 ARE-luciferase reporter (MCF7-derived line), luminescence, 24 h; AID 624171, 2012; further: potency means the concentration at half of the fitted maximal effect; % of control where 0% means no effect; nearly all actives have a fitted effect of over 65% in size
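AREc32_Fluc, 1000 cells/well, OPTI-MEM + 5% FBS, o/n 37 deg C 5% CO2; 23 nL cpd by pin tool, 24 hr; Steady-Glo 30 min RT, luminescence.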
PI4K2A inh – qHTS for small molecular inhibitors of PI4K2A; Phosphatidylinositol 4-kinase type 2-alpha (Homo sapiens), Q9BTU6; purified PI4K2A, ADP-Glo luminescence, 1 h; stronger effect = lower value; activity change, negative = inhibition, % at 76.9 µM; 420,000 compounds, 0.13% hits; in the data active means activity change below about -50%; inconclusive means mostly about -30% to -49%;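 further: -100% = wells without enzyme as full effect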
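ADP-Glo luminescence measured ADP generated by PI4K2A enzyme (4 ug/mL before mixing) with 1.2 mM PI substrate (pre-mix) and 300 microM ATP (pre-mix). Tris pH7.5 buffer with MgCl2, Triton X-100; 1 h reaction at ambient temperature.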
miR-21 act – qHTS Assay for Modulators of miRNAs and/orActivators of miR-21; HeLa miR-21 FLuc reporter, luciferase, 48 h; Potency, µM (doses to about 38.3 µM), inactives show at the highest dose activity change, positive = activation, actives largely listed as activators; 340,000 tested, under 10 active; AID 2288, 2010;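 further: % of control where 0% means no effect; miR-21 action dims this reporter so a rising signal means less miR-21 action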
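HeLa miR-21-FLuc reporter line, endogenous miR-21; 2000 cells/well in DMEM/10% FBS; compound titration up to ~40uM final, 48 h, 37 degree Celsius; luciferase detection reagent, 15 min lysis, CCD luminescence.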
A549 viability – Nrf2 qHTS screen for inhibitors: counterscreen for cytotoxicity; 390,000 compounds, 0.16% hits; A549 ARE-Fluc cells, CellTiter-Fluor viability, 18-24 h; Potency, µM (highest dose often 46 µM), without a hit: at the top dose activity change, negative = cytotoxicity, usual class: inhibitors; further: potency means the concentration at half of the fitted maximal effect; on the % scale 0 is the no-effect control and ±100 the full control effect
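Cytotoxicity counterscreen: CellTiter-Fluor fluorescence was measured in A549 ARE_Fluc cells after 18-24 h of compound exposure in a concentration series. The subsequent BugLite luminescent read reports ARE-luciferase activity.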
Nrf2 block – Nrf2 qHTS screen for inhibitors | A549 ARE-Fluc reporter, luciferase luminescence, 18-24 h | Potency, µM (series often up to 46 µM), for inactives: at the top dose activity change, negative = inhibition, hits mostly inhibitors | 360,000 compounds, 2.1% hits; further: potency means the concentration at half of the fitted maximal effect; on the % scale 0 is the no-effect control and ±100 the full control effect; nearly all actives have a fitted effect of over 60% in size
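Cells were seeded and rested 2 h, then exposed to compounds for 18-24 h. CellTiter-Fluor was read first as a viability measure. BugLite was added 15 min before the final luminescent read of ARE-luciferase activity in A549 cells.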
GALK inhibitor – qHTS Assay for Inhibitors of Human Galactokinase (GALK). Purified GALK, Kinase-Glo residual ATP luminescence. Potency, µM (titrated, usually from 57.5 µM), without a hit: at the highest dose activity change, negative = inhibition, hits mostly inhibitors. 270,000 compounds, 0.007% hits; further: potency means the concentration at half of the fitted maximal effect; on the % scale 0 is the no-effect control and ±100 the full control effect
Target sequence (P51570 whole entry, looked up): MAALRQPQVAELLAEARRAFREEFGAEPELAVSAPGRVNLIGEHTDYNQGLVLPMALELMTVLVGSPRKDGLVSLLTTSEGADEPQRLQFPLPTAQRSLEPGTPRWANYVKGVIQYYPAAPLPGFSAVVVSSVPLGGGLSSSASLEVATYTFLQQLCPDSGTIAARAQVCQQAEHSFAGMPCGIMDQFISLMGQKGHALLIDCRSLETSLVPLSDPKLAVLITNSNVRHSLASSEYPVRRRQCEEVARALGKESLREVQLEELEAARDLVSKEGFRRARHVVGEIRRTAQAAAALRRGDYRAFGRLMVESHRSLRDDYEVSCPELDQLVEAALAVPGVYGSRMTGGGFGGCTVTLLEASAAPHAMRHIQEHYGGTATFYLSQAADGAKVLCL
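The enzyme phosphorylates galactose (100 uM) using ATP (35 uM); inhibition is detected as higher residual ATP, quantified by bioluminescence after 1 h reaction at room temperature, pH 8.0.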
Active calls of the source: *; u = inconclusive; x = no result given; ! = not confirmed by another sample; [ ] = dose if it differs, or a comment. A selection: hits, their analogues and other compounds. The true share with any hit is near 2.2%. Unless noted, the call rests on the fitted dose curve; in most records, active means well fitted curve in the direction sought with a large enough effect; inconclusive means small, poorly fitted or top-dose-only effect, or another doubt; inactive means no such curve, though single readings can be large; an effect the other way counts as inactive or inconclusive.

SMILES	Nrf2 activator	PI4K2A inh	miR-21 act	A549 viability	Nrf2 block	GALK inhibitor
CCOC(=O)c1ccc(N2C(=O)c3n[nH]c(-c4cccs4)c3C2c2cccc(OC)c2)cc1 (stereo unspecified)	-2%	3	u	u	21µM*	x
Clc1ccc(CSc2nnc(Cn3cnc4ccccc43)o2)cc1	-1%	0	19%	-14%	8.2µM*	0%
Cc1ccc(S(=O)(=O)c2nc(NN(C)C)sc2Cl)cc1	0%	2	20%	-18%	23µM*	1%
CCCNC(=O)C[C@H]1CC[C@H]2[C@@H](COc3ccc(NC(=O)c4cncs4)cc3C(=O)N2C)O1	x	-4	x	x	x	x
Fc1ccc(OCc2nc(-c3ccncc3)n[nH]2)cc1	0%	-6	-4%	1%	2%	7%
Cc1nc(-c2ccccc2)cc(N2CCCC2)n1	u	3	-22%	-4%	8%	-2%
Cc1ccccc1Nc1cc2ccccc2c(=O)[nH]1	-1%	u	-12%	16µM*	u	-27%
CCOC(=O)c1ccc(N2C(=O)c3[nH]nc(-c4ccccc4)c3C2c2cccs2)cc1 (stereo unspecified)	-3%	-5	-2%	u	u	x
CCOC(=O)c1ccc(N2C(=O)c3[nH]nc(-c4ccc(OC)cc4)c3C2c2cccc(O)c2)cc1 (stereo unspecified)	-4%	0	u	-28%	u	x
NS(=O)(=O)c1ccc(NC(=O)CSc2nc3ccccc3c(=O)n2-c2ccc(Br)cc2)cc1	x	2	x	x	x	x
Clc1ccc(/C=N/Nc2nnc(Cl)c3ccccc23)cc1	1.3µM*	-3	-26%	-8%	-14%	-3%
Cc1ccc(-c2nn3c(C)nnc3s2)cc1NC(=O)c1ccc(-c2ccc(Cl)cc2Cl)o1	-1%	5	-12%	21µM*	u	-4%
O=C(c1cc(-c2ccc(Br)cc2)n[nH]1)N1CCN(C(=O)c2ccccc2Br)CC1	6%	2	-3%	-14%	26µM*	-6%
CC(=O)OCC(=O)C1(O)CCC2C3CC(C)C4=CC(=O)C=CC4(C)C3=CCC21C (stereo unspecified)	3%	-3	x	3%	2.1µM*	x
CCCCCOc1ccc(C(=O)CCN2CCOCC2)cc1	20µM*	35	-19%	-6%	u	-1%
Cc1ccc(C)c(N2CCN(CCCNC(=O)c3cnn(-c4cccc(Cl)c4)c3C3CCN(C(=O)OC(C)(C)C)CC3)CC2)c1	-1%	3	19%	u	u	x
COc1cccc(N2CCN(c3ncnc4c3cnn4-c3ccc(C)cc3C)CC2)c1	-5%	-1	u	u	18µM*	2%
O=C(COC(=O)c1c[nH]c2ccccc12)Nc1ccccc1	2%	2	x	0%	22%	x
O=C1COc2ccc(S(=O)(=O)CCC(=O)N3CCN(c4ccccc4)CC3)cc2N1	0%	8	0%	-3%	2%	-1%
C1=C(CCNc2ncnc3c2[nH]c2ccccc23)CCCC1	0%	-4	13%	-3%	5.2µM*	-1%
CC(=O)c1ccc(OCC(O)COc2ccc(C(C)=O)cc2)cc1	0%	1	-7%	3%	1%	-1%
Cc1csc2ncnc(NNC(=O)c3ccc(Cl)cc3)c12	0%	2	14%	-17%	21µM*	x
COC(=O)[C@]12C[C@H](CC(=O)NCc3cccc(C(F)(F)F)c3)C(=O)N(Cc3cccc4ccccc34)C1=C[C@H](COCc1ccccc1)O[C@@H]2C	x	-1	x	x	x	x
CCN(CC)S(=O)(=O)c1ccc(C(=O)Nc2ccc(Cc3ccncc3)cc2)cc1	1%	-4	u	0%	21µM*	2%
Clc1ccccc1C1=CC(c2ccco2)n2ncnc2N1 (stereo unspecified)	11µM*	3	-3%	1%	4%	-1%
SMILES	Nrf2 activator	PI4K2A inh	miR-21 act	A549 viability	Nrf2 block	GALK inhibitor
CCOc1ccc2[nH]c3c(NCCCOC)ncnc3c2c1	0%	1	-45%	10%	1%	-2%
COc1cc(O)c(NC(C)=O)c2nonc12	-1%	-28	-7%	-11%	-5%	0%
Cc1ccc(Cn2c(SCc3ccc(C(=O)NC4CCCCC4)cc3)nc3ccncc32)cc1	4%	3	23%	-16%	21µM*	x
CC(C)NC(=O)c1ccc(-n2c(-c3ccccc3)cc3c2CCCCC3)cc1	13µM*	4	28%	-18%	u	x
CCCCCCCCN1C(=O)[C@@H](CC(=O)N2CCC(c3ccccc3)CC2)C[C@@]2(C(=O)OC)C1=C[C@H](C(C)C)O[C@@H]2C1CC1	x	-2	x	x	x	x
Cc1c(Cc2ccccc2)c(=O)n2c([nH]c3ccccc32)c1C#N	0%	1	6%	-21%	15µM*	-5%
O=C(/C=C/Nc1ccc(F)c(Cl)c1)c1ccccc1	11µM*	2	-58%	2%	u	0%
COc1ccc(OC)c(CCNC(=O)c2cc3c(-c4ccccc4F)nn(C)c3s2)c1	0%	4	u	-2%	21µM*	x
Nc1ccc2nc(-c3ccccc3)sc2c1	3%	-55*	8%	2%	u	9%
N#Cc1nc(NCC2CC2)nc(Nc2ccccc2)n1	x	x	x	-7%	-1%	x
Cc1ccc(NC(=O)c2ccc(S(=O)(=O)N3CCCCCC3)cc2)nc1	6%	-4	x	2%	u	x
CCN1C(=O)[C@H]2[C@@H](c3ccc(SC4CCCCC4)cc3)N[C@@](CC(C)C)(C(=O)OC)[C@H]2C1=O	-1%	-4	x	-2%	21µM*	x
O=C(c1ccc(CSc2nc3ccncc3n2Cc2cccc(F)c2)cc1)N1CCCCCC1	-1%	-3	16%	-18%	u	x
CCOC(=O)c1ccc(N2C(=O)c3[nH]nc(-c4ccc(C)cc4)c3C2c2cccc(F)c2)cc1 (stereo unspecified)	0%	-1	u	-18%	21µM*	x
CC(C(=O)N1CCCCC1)n1ncn2cccc2c1=O (stereo unspecified)	0%	1	-1%	-5%	10%	1%
